Experiment [1] has as its target Retinoic acid receptor RXR-alpha (Homo sapiens) (UniProt P19793). Nature of the experiment: ATG_RXRa_TRANS: Attagene TRANS-FACTORIAL HepG2 Assay for human Retinoid X Receptor alpha (RXRa) (AID 2283012). In a few lines:
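Chimeric NR-GAL4 trans-activation in HepG2, 24 h treatment; reporter transcripts quantified by fluorescence on capillary electrophoresis, analysed for upward change from DMSO.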

In experiment [2] the target is human Retinoid X Receptor beta (RXRb), RXRB (gene 6257) (UniProt P28702). The experiment in a line: ATG_RXRb_TRANS: Attagene TRANS-FACTORIAL HepG2 Assay for human Retinoid X Receptor beta (RXRb) (AID 2283013). In short, it runs like this: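 After a 24 h incubation with test chemical, transfected HepG2 cells carrying NR-Gal4 fusions and GAL4-UAS reporter transcription units yield RNA whose reporter cDNA is FAM-labelled, HpaI-cut and sized by capillary electrophoresis; increases over DMSO are scored.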

The target of experiment [3] is human Thyroid Receptor alpha (THRa1), THRA (gene 7067) (UniProt P10827). Nature of the experiment: ATG_THRa1_TRANS: Attagene TRANS-FACTORIAL HepG2 Assay for human Thyroid Receptor alpha (THRa1) (AID 2283014). In short, it runs like this:
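Measured here is mRNA from a GAL4-UAS reporter in transfected HepG2 cells carrying a Gal4-fused receptor, 24 h post-dose. DMSO served as negative control and baseline.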

Read-out in experiment [4]: E-selectin (Homo sapiens) (UniProt P16581)
Nature of the experiment: BSK_3C_Eselectin: BioMAP Diversity Plus: 3C Assay for Eselectin Biomarker Activity (AID 2283015; active = hit-call score of the fitted dose curve at least 0.9, where 1 is the maximum; inactive = score below 0.9;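 for outcome: cell surface E-selectin protein quantified by ELISA 24 h after dosing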). To be noted: primary human endothelial cells (HUVEC); actives raise or lower the signal. In a few lines: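 Endpoint derived by bidirectional fitting against DMSO vehicle; signal is ELISA-detected E-selectin from primary HUVEC at 24 h post-dosing, with parallel SRB staining (0.1% SRB, 560 nm) flagging cytotoxicity.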

Read-out in experiment [5]: Interleukin-1 alpha (IL1a), IL1A (gene 3552)
The experiment in a line: BSK_BE3C_IL1a: BioMAP Diversity Plus: BE3C Assay for Interleukin-1 alpha (IL1a) Biomarker Activity (AID 2283016; active = hit-call score of the fitted dose curve at least 0.9, where 1 is the maximum; inactive = score below 0.9). To be noted: primary human bronchial epithelial cells; actives raise or lower the signal. In a few lines:
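Measured in human lung primary bronchial epithelial cells: IL-1a by ELISA at 24 h after dosing, with bidirectional fitting against DMSO.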

Read-out in experiment [6]: Monocyte Chemoattractant Protein-1 (MCP1), CCL2 (gene 6347)
Nature of the experiment: BSK_3C_MCP1: BioMAP Diversity Plus: 3C Assay for Monocyte Chemoattractant Protein-1 (MCP1) Biomarker Activity (AID 2283017; active = hit-call score of the fitted dose curve at least 0.9, where 1 is the maximum; inactive = score below 0.9). To be noted: primary human endothelial cells (HUVEC); actives raise or lower the signal. In short, it runs like this: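 Using human vascular primary endothelium, researchers measured MCP-1 by ELISA 24 h after treatment, with DMSO serving as negative control for bidirectional fitting.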

Read-out in experiment [7]: Human Leukocyte Antigen - DR isotype (HLADR), HLA-DRA (gene 3122)
Nature of the experiment: BSK_3C_HLADR: BioMAP Diversity Plus: 3C Assay for Human Leukocyte Antigen - DR isotype (HLADR) Biomarker Activity (AID 2283019; active = hit-call score of the fitted dose curve at least 0.9, where 1 is the maximum; inactive = score below 0.9;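 for outcome: ELISA of cell-surface HLA-DR on HUVEC 24 h after dosing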). To be noted: primary human endothelial cells (HUVEC); actives raise or lower the signal. In short, it runs like this: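 Compound added to primary HUVEC cultures, 24 h incubation, then HLA-DR determined by ELISA; endpoint derived by bidirectional fitting relative to DMSO negative control.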

Read-out in experiment [8]: Interleukin-8 (IL8), CXCL8 (gene 3576)
The experiment in a line: BSK_3C_IL8: BioMAP Diversity Plus: 3C Assay for Interleukin-8 (IL8) Biomarker Activity (AID 2283020; active = hit-call score of the fitted dose curve at least 0.9, where 1 is the maximum; inactive = score below 0.9). To be noted: primary human endothelial cells (HUVEC); actives raise or lower the signal. In a few lines:
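Using DMSO-treated wells as the baseline, bidirectional curve fitting was applied to ELISA-measured IL-8 from human umbilical vein endothelial cultures sampled 24 h after compound addition.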

Read-out in experiment [9]: Monocyte Chemoattractant Protein-1 (MCP1), CCL2 (gene 6347)
Nature of the experiment: BSK_4H_MCP1: BioMAP Diversity Plus: 4H Assay for Monocyte Chemoattractant Protein-1 (MCP1) Biomarker Activity (AID 2283018; active = hit-call score of the fitted dose curve at least 0.9, where 1 is the maximum; inactive = score below 0.9). To be noted: primary human endothelial cells (HUVEC); actives raise or lower the signal. In a few lines:
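Primary human umbilical vein endothelium is exposed to chemical for 24 h before MCP-1 is assayed by ELISA. Concentration-response fitted bidirectionally relative to DMSO.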

Several values for one entry are separate records, joined by “and”; a condition that tells them apart may be missing. Identical values can stand only once. Results filed as inconclusive are left out. Activity calls are given as the source filed them. Rule for the calls, unless noted: active = hit-call score of the fitted dose curve at least 0.9, where 1 is the maximum; inconclusive = response in the unintended direction; inactive = score below 0.9.

Sequence of E-selectin (Homo sapiens) (P16581 whole entry, looked up): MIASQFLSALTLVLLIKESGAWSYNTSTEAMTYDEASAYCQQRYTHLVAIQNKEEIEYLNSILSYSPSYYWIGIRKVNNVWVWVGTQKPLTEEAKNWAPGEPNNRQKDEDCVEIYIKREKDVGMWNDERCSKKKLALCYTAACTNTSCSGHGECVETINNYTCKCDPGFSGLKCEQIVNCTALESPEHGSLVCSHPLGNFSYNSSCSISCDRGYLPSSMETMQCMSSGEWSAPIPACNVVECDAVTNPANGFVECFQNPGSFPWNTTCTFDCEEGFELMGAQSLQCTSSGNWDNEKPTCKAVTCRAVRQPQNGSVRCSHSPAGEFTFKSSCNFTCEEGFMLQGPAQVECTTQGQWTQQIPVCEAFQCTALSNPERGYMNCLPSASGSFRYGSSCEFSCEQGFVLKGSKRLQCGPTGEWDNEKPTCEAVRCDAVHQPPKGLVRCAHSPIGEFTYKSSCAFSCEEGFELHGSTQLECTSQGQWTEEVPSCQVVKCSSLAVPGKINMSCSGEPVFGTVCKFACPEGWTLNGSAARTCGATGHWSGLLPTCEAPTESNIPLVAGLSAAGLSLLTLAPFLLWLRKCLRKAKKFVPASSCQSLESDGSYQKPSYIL
Sequence of Retinoic acid receptor RXR-alpha (Homo sapiens) (P19793 whole entry, looked up, the tested form may be a part): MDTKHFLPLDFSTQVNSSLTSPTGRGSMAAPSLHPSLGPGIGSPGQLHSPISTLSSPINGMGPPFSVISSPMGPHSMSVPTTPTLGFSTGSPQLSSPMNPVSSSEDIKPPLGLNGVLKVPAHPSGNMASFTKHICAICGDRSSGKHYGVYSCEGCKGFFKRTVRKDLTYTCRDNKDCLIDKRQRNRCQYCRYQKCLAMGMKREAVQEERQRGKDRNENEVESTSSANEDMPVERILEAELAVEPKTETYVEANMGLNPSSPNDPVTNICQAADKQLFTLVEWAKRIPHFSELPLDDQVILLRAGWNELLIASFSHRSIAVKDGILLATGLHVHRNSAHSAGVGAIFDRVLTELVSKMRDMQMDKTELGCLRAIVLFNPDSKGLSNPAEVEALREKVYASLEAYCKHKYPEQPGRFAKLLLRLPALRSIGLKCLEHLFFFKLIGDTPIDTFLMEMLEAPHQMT
Sequence of human Thyroid Receptor alpha (THRa1), THRA (gene 7067) (P10827 whole entry, looked up, the tested form may be a part): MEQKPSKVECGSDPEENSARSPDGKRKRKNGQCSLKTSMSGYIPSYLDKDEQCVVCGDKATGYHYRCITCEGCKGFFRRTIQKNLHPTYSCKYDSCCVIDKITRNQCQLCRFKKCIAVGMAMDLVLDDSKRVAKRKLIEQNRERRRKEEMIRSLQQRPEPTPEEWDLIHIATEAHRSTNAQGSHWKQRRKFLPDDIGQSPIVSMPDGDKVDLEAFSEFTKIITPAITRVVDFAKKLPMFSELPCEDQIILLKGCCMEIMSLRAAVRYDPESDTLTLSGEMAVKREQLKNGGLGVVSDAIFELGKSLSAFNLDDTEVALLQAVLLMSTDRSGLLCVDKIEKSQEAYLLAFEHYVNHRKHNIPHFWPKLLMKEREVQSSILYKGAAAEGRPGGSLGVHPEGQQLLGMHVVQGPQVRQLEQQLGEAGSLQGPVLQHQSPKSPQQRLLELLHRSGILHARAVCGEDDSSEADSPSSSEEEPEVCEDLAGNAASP
Sequence of human Retinoid X Receptor beta (RXRb), RXRB (gene 6257) (P28702 whole entry, looked up, the tested form may be a part): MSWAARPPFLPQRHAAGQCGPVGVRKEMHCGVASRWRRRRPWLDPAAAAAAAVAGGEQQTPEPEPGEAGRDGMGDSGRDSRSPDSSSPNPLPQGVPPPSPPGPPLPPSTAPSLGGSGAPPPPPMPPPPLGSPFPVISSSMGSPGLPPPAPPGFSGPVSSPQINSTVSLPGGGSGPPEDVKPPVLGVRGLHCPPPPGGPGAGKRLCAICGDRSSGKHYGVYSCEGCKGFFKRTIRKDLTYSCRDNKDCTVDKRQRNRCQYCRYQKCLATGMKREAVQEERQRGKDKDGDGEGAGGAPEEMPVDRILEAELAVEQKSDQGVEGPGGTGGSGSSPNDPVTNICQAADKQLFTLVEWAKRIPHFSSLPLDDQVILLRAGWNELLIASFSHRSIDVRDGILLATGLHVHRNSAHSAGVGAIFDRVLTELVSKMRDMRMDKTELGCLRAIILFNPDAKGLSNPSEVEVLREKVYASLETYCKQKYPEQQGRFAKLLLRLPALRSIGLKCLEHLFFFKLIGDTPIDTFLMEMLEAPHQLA

Consider `O=C(O)CNc1ccccc1`, for which the molecule was classed as inactive in experiment [1], in experiment [2] and in experiment [3].

As to `COS(=O)(=O)O`, the result in [1], in [2] and in experiment [3] was inactive.

On to `C[C@H](CCC(=O)NCC(=O)O)[C@H]1CC[C@H]2[C@@H]3[C@H](O)C[C@@H]4C[C@H](O)CC[C@]4(C)[C@H]3C[C@H](O)[C@]12C`, for which the call in experiment [1] and in experiment [2] was inactive. Moreover, the AC50 (as a rule, the midpoint of the concentration-response curve, whichever way the signal moves) in [3] is 68.7 µM (active).

With `Cc1cc(C)nc(NS(=O)(=O)c2ccc(N)cc2)n1`, the molecule was called inactive in [1], in [2] and in experiment [3].

Consider `Nc1ccc(NCCO)c([N+](=O)[O-])c1`, for which the result in experiment [1] and in [3] was inactive. Besides, the AC50 in [2] was 18.1 µM (active).

For the molecule `CC1=NN(c2ccc(S(=O)(=O)O)cc2)C(=O)C1`, the molecule was classed as inactive in [1], in experiment [2] and in experiment [3].

With `OCc1cccc(Oc2ccccc2)c1`, the molecule was called inactive in experiment [1] and in experiment [3]. In experiment [2], the AC50 was 100 µM (active).

Take `Nc1c(S(=O)(=O)O)cc(Br)c2c1C(=O)c1ccccc1C2=O`: the molecule was called inactive in [1], in [2] and in experiment [3].

Take `COc1ccc(CCC(C)=O)cc1`: the molecule was classed as inactive in experiment [1], in experiment [2] and in experiment [3].

Regarding `C=CC(=O)OCCC#N`, the call in experiment [1], in experiment [2] and in [3] was inactive.

For the molecule `BrCc1cccc(Oc2ccccc2)c1`, the molecule was classed as inactive in [1] and in experiment [3]. The AC50 in [2] is 66.9 µM (active).

With `C1=CC2C3C=CC(C3)C2C1` (centres undefined), the molecule was classed as inactive in [1], in experiment [2], in experiment [3], in [4], in [5] and in experiment [6]. In addition, the result in experiment [7] and in experiment [8] was inactive.

For `CS(=O)(=O)c1ccc(C2=C(c3ccccc3)C(=O)OC2)cc1`, the molecule was called inactive in experiment [1], in [2], in [3], in experiment [4], in experiment [5] and in [6]. The result in [9], in experiment [7] and in experiment [8] was inactive.

Turning to `CCCC(=O)C(CC)Sc1ccoc1C` (centres undefined), the call in experiment [1] and in [3] was inactive. The AC50 in experiment [2] was 46.1 µM (active).

Take `CCc1cc(Cc2cc(CC)cc(C(C)(C)C)c2O)c(O)c(C(C)(C)C)c1`: the molecule was called inactive in experiment [1] and in [3]. The AC50 in experiment [2] is 5.71 µM (active).

As for `Clc1ccc(C(c2ccccc2Cl)C(Cl)Cl)cc1` (centres undefined), the molecule was called inactive in experiment [1] and in experiment [3]. Moreover, the AC50 in experiment [2] is 9.66 µM (active).

In the case of `C=Cc1ccncc1`, the molecule was classed as inactive in experiment [1], in [2] and in experiment [3].

Turning to `COC(=O)Nc1ccc(Cl)c(Cl)c1`, the result in experiment [1] and in experiment [3] was inactive. Further, the AC50 in [2] is 45.1 µM (active).

For the molecule `C=CC(=O)OCCCC`, the molecule was classed as inactive in experiment [1], in experiment [2] and in experiment [3].

Regarding `c1ccc(CCc2ccccc2)cc1`, the molecule was called inactive in experiment [1], in experiment [2] and in experiment [3]. In addition, the AC50 in experiment [4] was 28.7 µM (active); in [5], 27 µM (active); in experiment [6], 28.5 µM (active); in experiment [7], 15.3 µM (active); in [8], 25.8 µM (active).

For the molecule `Clc1cc(Cl)c(-c2c(Cl)c(Cl)cc(Cl)c2Cl)cc1Cl`, the molecule was classed as inactive in [1], in experiment [2] and in [3]. Also, the concentration at half-maximal activity (AC50) in experiment [4] was 13.8 µM (active); in [5] it was 1.98 µM (active); in [6], 16 µM (active); in experiment [9] it was 8.9 µM (active); in experiment [7], 15.2 µM (active); in experiment [8], 1.98 µM (active).

Regarding `CCc1ncc(C)[nH]1`, the outcome in [1] and in experiment [3] was inactive.

Consider `CCCCOC(=O)CCCCCCCC(=O)OCCCC`, for which the result in experiment [1], in experiment [2], in experiment [3], in experiment [4], in experiment [5] and in [6] was inactive. Further, the outcome in experiment [7] and in [8] was inactive.

For the molecule `CCCCCCCC(=O)OCC(O)CO` (centres undefined), the outcome in [1] and in [3] was inactive.

Turning to `C#CC(C)(O)CC(C)C` (centres undefined), the molecule was classed as inactive in experiment [1] and in experiment [3].

`CC1CC(O)CC(C)(C)C1` (centres undefined): the call in experiment [1] and in experiment [3] was inactive.

Consider `C=C(C)[C@H]1CC=C(C)C(=O)C1`, for which the molecule was classed as inactive in [1], in experiment [2], in experiment [3], in experiment [4], in experiment [5] and in experiment [6]. Moreover, the outcome in [7] and in experiment [8] was inactive.

With `CCCCCCC(CO)CCCC` (centres undefined), the call in [1], in experiment [4], in experiment [5], in experiment [6], in experiment [7] and in experiment [8] was inactive. Moreover, the AC50 in experiment [2] is 54.8 µM (active).

Turning to `CC(C=O)Cc1ccc(C(C)(C)C)cc1` (centres undefined), the molecule was classed as inactive in experiment [1], in [2], in [5] and in experiment [8]. Also, the AC50 was 30.8 µM (active) in [4], 30.6 µM (active) in experiment [6] and 30.3 µM (active) in experiment [7].

For the molecule `CC1(C)CCC[C@]2(C)[C@H]3CCO[C@]3(C)CC[C@@H]12`, the molecule was called inactive in [1] and in experiment [2]. For the same molecule, the half-maximal activity concentration (AC50) is 36.9 µM (active) and 34.3 µM (active) in [4]; 28.7 µM (active) and 29.6 µM (active) in [5]; 26.4 µM (active) and 34.5 µM (active) in experiment [6]; 33.8 µM (active) and 34.7 µM (active) in experiment [7]; 31.5 µM (active) and 35.4 µM (active) in [8].

Regarding `CCOC(=O)COC(=O)c1cc(Oc2ccc(C(F)(F)F)cc2Cl)ccc1[N+](=O)[O-]`, the outcome in experiment [1] and in experiment [3] was inactive.

For the molecule `CCCCSCCCC`, the call in experiment [1] and in experiment [3] was inactive.

As to `CCOC(=O)c1ccc(N)cc1`, the result in [1] and in experiment [3] was inactive.

Regarding `O=C1OC[C@H](Cc2cccc(O)c2)[C@H]1Cc1cccc(O)c1`, the call in [1], in [2], in experiment [3], in experiment [4], in experiment [5] and in experiment [6] was inactive. Moreover, the result in experiment [7] and in experiment [8] was inactive.

Values taken from PubChem BioAssay (EPA / NIEHS).
